Assay results as given in PubChem BioAssay (NCATS).
Results filed as inconclusive are left out. Calls of active or inactive are those of the source. Unless noted, the call rests on the fitted dose curve; in most records, active means well fitted curve in the direction sought with a large enough effect; inconclusive means small, poorly fitted or top-dose-only effect, or another doubt; inactive means no such curve, though single readings can be large; an effect the other way counts as inactive or inconclusive.

Experiments:
[1] = molecular target: Lysosomal acid glucosylceramidase (Homo sapiens) (UniProt P04062); assay: Glucocerebrosidase-p2 (AID 348; in the data active means potency below about 10 µM; further: potency means the concentration at half of the fitted maximal effect); details: purified GBA, blue fluorogenic substrate, 40 min
Sequence of Lysosomal acid glucosylceramidase (Homo sapiens) (P04062 whole entry, looked up): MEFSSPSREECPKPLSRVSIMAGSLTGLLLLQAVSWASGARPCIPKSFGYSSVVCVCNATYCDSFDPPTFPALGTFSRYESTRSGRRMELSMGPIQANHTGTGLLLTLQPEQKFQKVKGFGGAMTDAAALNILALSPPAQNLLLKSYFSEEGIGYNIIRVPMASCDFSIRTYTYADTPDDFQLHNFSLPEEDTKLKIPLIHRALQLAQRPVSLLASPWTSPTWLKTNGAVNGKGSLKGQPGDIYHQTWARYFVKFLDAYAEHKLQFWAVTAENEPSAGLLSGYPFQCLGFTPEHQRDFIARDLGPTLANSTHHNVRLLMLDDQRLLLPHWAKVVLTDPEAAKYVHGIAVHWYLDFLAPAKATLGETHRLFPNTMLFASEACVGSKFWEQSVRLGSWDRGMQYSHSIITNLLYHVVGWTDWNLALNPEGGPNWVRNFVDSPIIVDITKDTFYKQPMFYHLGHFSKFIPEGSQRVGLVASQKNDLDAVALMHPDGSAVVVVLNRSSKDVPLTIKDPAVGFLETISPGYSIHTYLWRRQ
Outline: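 Normal human glucocerebrosidase (0.2 nM) with blue fluorogenic substrate (80 uM final) in citrate/phosphate pH 5.9 with 10mM sodium taurocholate, 0.01% tween-20; 40 min RT, NaOH/glycine stop; fluorescence Ex 365/Em 440; AC50 from a titration from 0.6 nM upwards.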

[2] = AP1 Signaling Pathway (AID 357; active means well fitted curve in either direction with a large enough effect, not every such curve was filed as active;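 further: ME-180 reporter cells stimulated with EGF at its EC50 level; on the % scale 0 is the no-effect control and ±100 the full control effect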); details: ME-180 AP-1-bla reporter, EGF-induced, beta-lactamase ratio, 5 h; at 7.69 µM (top of the series) unless noted
Outline: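 Read-out was the 460nm/530nm emission ratio (excitation 405nm) after CCF4 loading for 2.5 hours at room temperature. Cells carried an AP-1-driven beta-lactamase reporter, were stimulated with EC50 EGF plus compound for 5 hours, and AC50 values came from titrations.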

[3] = molecular target: Cytochrome P450 1A2 (Homo sapiens) (UniProt P05177); assay: p450-cyp1a2 (AID 410; calls by dose curve; further: potency means the concentration at half of the fitted maximal effect); details: recombinant CYP1A2, luciferin-ME demethylation, luminescence; series mostly up to 57 µM
Sequence of Cytochrome P450 1A2 (Homo sapiens) (P05177 whole entry, looked up): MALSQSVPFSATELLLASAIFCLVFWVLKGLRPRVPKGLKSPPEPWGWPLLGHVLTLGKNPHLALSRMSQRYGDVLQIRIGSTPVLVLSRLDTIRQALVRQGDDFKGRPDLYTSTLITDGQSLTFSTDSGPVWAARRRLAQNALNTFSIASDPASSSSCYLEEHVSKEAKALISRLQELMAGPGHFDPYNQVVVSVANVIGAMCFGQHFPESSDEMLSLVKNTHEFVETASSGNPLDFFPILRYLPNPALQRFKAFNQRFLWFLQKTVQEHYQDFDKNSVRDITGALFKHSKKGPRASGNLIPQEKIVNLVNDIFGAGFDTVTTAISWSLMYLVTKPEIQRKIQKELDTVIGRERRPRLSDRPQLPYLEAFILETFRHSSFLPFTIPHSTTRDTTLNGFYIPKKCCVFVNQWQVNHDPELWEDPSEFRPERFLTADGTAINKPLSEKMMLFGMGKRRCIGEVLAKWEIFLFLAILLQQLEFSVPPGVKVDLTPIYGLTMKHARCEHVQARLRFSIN
Outline: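 O-Demethylation of luciferin 6' methyl ether by human CYP1A2 is monitored as luciferase luminescence. Substrate sits at Km (100uM); enzyme is 20nM. Values are scaled to 57 uM furafylline as maximal inhibition.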

[4] = NFAT Signaling Pathway (AID 444; active means well fitted curve in either direction with a large enough effect, not every such curve was filed as active;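 further: carbachol stimulus at about its EC50 of 1 µM final; on the % scale 0 is the no-effect control and ±100 the full control effect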); details: Jurkat NFAT-bla M1, carbachol, beta-lactamase ratio, 5 h; at 7.69 µM (top of the series) unless noted
Outline: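 Read-out: CCF4 FRET ratio (460 nm/530 nm) after 1 h RT dye loading, used for %activity and AC50 from titration series. Cells: Jurkat NFAT-β-lactamase/M1 line, treated with compound plus 1 uM carbachol for 5 h, 37 °C.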

[5] = Stat Signaling Pathway (AID 446; active means well fitted curve in either direction with a large enough effect, not every such curve was filed as active;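 further: ME-180 cervical cancer cells given 40 pM IL-6 alongside compound; SIE-controlled beta-lactamase reporter measured as 460/530 nm FRET emission ratio; on the % scale 0 is the no-effect control and ±100 the full control effect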); details: ME-180 (cervical carcinoma) SIE beta-lactamase reporter, IL-6 stimulated, 5 h; at 7.69 µM (top of the series) unless noted
Outline: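 Overnight-plated ME-180 cells bearing a STAT Inducible Element beta-lactamase reporter; 5 h co-exposure to compound and 40 pM IL-6; values normalized to 300 pM IL-6 and 125 nM JAK inhibitor controls.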

[6] = molecular target: Glucocorticoid receptor (Homo sapiens) (UniProt P04150); assay: GR-GFP Redistribution (AID 450;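 active means compounds whose dose series gives a full or clear partial fitted curve of increased nuclear translocation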; further: potency means the concentration at half of the fitted maximal effect); details: U2OS GR-GFP nuclear translocation, laser cytometry, 2 h
Sequence of Glucocorticoid receptor (Homo sapiens) (P04150 whole entry, looked up, the tested form may be a part): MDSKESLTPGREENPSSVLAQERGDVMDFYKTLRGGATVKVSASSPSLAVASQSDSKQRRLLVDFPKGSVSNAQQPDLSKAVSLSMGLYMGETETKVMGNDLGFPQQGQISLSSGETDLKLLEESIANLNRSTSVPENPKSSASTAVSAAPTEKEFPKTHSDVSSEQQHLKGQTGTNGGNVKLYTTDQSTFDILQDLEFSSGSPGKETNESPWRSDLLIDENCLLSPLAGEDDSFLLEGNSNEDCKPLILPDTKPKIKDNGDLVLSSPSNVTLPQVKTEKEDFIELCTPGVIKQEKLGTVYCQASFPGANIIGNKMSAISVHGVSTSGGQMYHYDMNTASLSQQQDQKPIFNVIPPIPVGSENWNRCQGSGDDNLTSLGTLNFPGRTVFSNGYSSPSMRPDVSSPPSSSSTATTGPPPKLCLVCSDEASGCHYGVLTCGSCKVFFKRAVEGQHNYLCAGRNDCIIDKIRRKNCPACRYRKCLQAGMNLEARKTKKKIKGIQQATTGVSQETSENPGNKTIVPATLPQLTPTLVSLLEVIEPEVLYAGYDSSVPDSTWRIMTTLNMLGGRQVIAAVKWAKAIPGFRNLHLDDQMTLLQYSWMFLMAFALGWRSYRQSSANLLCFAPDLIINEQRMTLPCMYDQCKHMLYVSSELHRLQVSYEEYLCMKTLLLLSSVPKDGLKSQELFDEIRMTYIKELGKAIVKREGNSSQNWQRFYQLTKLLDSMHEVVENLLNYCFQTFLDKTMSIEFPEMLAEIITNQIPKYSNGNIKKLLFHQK

[7] = molecular target: Glucocorticoid receptor (Homo sapiens) (UniProt P04150); assay: GR-EFC Redistribution (AID 451; calls by dose curve; further: potency means the concentration at half of the fitted maximal effect); details: CHO-K1 GR-EFC translocation, beta-gal luminescence, 2 h
Outline: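 Translocation of GR-ED fusion to nuclear EA restores b-gal, read by luminescence after 1 h room-temperature detection. Engineered CHO-K1 biosensor cells, 1,000/well, exposed 2 h at 37 C to titrations up to 46 uM final.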

[8] = molecular target: Mitogen-activated protein kinase 10 (Mus musculus) (UniProt Q61831); assay: JNK3 AlphaScreen Assay (AID 530; active means well fitted curve in either direction with a large enough effect, not every such curve was filed as active;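 further: kinase came from lysate of stimulated human HepG2 cells; signal reports phosphorylation of biotinylated GST-cJun 1-79 at Ser73 with 10 µM ATP; on the % scale 0 is the no-effect control and ±100 the full control effect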); details: JNK3 lysate, c-Jun phosphorylation; series mostly up to 57.1 µM
Outline: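 qHTS titrations with 15 min compound pre-incubation before adding ATP (10 uM final). Read-out: AlphaScreen of Ser73-phosphorylated biotin-GST-cJun using HepG2 lysate JNK3 activated by IL-1β and TNFα.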

[9] = molecular target: 3',5'-cyclic-AMP phosphodiesterase 4B (Homo sapiens) (UniProt Q07343); assay: qHTS Assay for Inhibitors of PDE-IV (AID 607; active means well fitted activation curve with a large enough effect in the main read-out, with a control signal flat, not every such curve was filed as active; further: % of control where 0% means no effect); details: HEK293 ACTOne CNG channel cells, membrane potential fluorescence; series mostly up to 22.9 µM
Sequence of 3',5'-cyclic-AMP phosphodiesterase 4B (Homo sapiens) (Q07343 whole entry, looked up): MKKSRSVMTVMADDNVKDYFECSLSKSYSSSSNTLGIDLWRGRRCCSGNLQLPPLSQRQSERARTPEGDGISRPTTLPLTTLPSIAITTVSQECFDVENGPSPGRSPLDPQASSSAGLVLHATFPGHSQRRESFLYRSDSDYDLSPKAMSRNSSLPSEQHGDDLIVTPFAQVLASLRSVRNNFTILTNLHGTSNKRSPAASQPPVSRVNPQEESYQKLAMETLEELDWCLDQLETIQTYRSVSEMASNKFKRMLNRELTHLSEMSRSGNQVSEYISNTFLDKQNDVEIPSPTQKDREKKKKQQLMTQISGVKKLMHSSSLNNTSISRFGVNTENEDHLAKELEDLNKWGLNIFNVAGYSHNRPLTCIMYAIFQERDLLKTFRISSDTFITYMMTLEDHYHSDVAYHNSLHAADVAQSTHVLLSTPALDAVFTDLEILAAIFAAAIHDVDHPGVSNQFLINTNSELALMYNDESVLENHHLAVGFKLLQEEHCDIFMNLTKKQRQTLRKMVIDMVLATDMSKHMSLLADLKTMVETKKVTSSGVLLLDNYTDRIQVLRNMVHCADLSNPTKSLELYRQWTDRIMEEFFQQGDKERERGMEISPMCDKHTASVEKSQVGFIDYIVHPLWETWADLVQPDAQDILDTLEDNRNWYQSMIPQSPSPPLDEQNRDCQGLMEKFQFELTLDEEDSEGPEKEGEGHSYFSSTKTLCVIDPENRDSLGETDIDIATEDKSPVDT
Outline: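 Live HEK293 cells with a modified cyclic nucleotide-gated (CNG) channel report intracellular cAMP via membrane-potential dye fluorescence (ex 535/em 590 nm). Endogenous PDE-IV was targeted. Compounds were tested at up to 22.9 uM final; RO 20-1724 100 uM served as control.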

[10] = molecular target: Cytochrome P450 3A4 (Homo sapiens) (UniProt P08684); assay: qHTS Assay for Inhibitors and Substrates of Cytochrome P450 3A4 (AID 884); details: recombinant CYP3A4, Luciferin-PPXE luminescence; series mostly up to 57.1 µM; further: potency means the concentration at half of the fitted maximal effect; nearly all actives have a fitted effect of over 50% in size
Sequence of Cytochrome P450 3A4 (Homo sapiens) (P08684 whole entry, looked up): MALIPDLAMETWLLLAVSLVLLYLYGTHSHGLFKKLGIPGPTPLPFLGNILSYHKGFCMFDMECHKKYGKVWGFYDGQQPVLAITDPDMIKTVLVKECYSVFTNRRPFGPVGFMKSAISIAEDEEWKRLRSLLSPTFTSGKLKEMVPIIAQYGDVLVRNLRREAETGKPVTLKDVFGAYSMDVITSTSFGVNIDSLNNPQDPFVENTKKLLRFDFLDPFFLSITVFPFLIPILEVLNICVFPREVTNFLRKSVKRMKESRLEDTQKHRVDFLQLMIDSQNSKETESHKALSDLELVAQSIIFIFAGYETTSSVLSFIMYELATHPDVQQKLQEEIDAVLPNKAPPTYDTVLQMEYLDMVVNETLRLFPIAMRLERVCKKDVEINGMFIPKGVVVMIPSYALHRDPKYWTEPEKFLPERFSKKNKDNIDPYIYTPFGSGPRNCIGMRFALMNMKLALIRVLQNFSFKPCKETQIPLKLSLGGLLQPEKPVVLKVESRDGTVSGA
Outline: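 Luminescent readout of luciferin produced by CYP3A4 (20 nM) dealkylation of Luciferin-PPXE, 25 uM (its KM). NADPH-driven reaction ran 60 min at RT after 10 min compound preincubation; data scaled to 57 uM ketoconazole as 100% inhibition.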

[11] = molecular target: Cytochrome P450 3A4 (Homo sapiens) (UniProt P08684); assay: qHTS Assay for Activators of Cytochrome P450 3A4 (AID 885); details: recombinant CYP3A4, Luciferin-PPXE luminescence, 60 min; series mostly up to 57.1 µM; further: nearly all actives have a fitted effect of over 65% in size
Outline: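 Using 20nM recombinant human CYP3A4 in potassium phosphate (200mM), substrate Luciferin-PPXE at 25uM, luminescent luciferin detection followed a 60-min RT NADPH reaction; data scaled to 57 uM ketoconazole.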

[12] = molecular target: Cytochrome P450 2C19 (Homo sapiens) (UniProt P33261); assay: qHTS Assay for Inhibitors and Substrates of Cytochrome P450 2C19 (AID 899); details: recombinant CYP2C19, luciferin-H EGE luminescence; series mostly up to 57.1 µM; further: potency means the concentration at half of the fitted maximal effect; nearly all actives have a fitted effect of over 60% in size
Sequence of Cytochrome P450 2C19 (Homo sapiens) (P33261 whole entry, looked up): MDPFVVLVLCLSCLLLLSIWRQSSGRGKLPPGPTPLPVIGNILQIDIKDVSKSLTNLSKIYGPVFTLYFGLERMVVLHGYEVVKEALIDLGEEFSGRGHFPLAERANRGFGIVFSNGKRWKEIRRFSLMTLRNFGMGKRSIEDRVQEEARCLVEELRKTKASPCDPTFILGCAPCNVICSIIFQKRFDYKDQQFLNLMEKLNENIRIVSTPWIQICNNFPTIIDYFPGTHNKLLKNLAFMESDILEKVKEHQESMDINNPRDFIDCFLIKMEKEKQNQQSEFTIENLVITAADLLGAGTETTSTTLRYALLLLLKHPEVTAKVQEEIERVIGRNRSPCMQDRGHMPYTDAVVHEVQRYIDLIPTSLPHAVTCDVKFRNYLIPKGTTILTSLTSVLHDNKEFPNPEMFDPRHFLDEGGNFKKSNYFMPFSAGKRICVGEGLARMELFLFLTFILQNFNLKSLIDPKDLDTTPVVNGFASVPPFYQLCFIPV
Outline: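 5nM enzyme + 10uM Luciferin-H EGE (=KM), 50mM KPO4; cpd pin-transferred, 10 min 37C; NADPH regen, 60 min 37C; stopped w/ luciferin detection reagent, 20 min; luminescence. Normalized to 57uM ketoconazole (AC100).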

[13] = molecular target: Dual specificity protein kinase CLK4 (Homo sapiens) (UniProt Q9HAZ1); assay: qHTS Assay for Inhibitors of CDC-like Kinase 4 (Kinase-Glo Assay) (AID 1770); details: recombinant Clk4, Kinase-Glo ATP depletion luminescence; series mostly up to 66.7 µM; further: nearly all actives have a fitted effect of over 65% in size; further: potency means the concentration at half of the fitted maximal effect
Sequence of Dual specificity protein kinase CLK4 (Homo sapiens) (Q9HAZ1 whole entry, looked up): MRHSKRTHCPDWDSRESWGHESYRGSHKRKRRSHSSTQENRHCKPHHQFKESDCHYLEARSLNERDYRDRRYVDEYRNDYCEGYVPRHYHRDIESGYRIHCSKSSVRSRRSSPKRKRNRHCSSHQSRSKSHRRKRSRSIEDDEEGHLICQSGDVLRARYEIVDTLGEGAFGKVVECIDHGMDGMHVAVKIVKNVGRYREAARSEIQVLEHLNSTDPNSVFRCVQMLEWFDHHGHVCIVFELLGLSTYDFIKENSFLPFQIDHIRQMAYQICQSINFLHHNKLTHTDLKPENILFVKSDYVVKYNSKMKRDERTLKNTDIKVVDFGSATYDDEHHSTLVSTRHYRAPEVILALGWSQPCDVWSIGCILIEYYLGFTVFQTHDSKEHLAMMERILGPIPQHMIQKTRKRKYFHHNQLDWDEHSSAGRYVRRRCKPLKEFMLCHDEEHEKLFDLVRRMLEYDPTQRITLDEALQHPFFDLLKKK
Outline: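 Recombinant human Clk4 (25 nM) phosphorylated RS repeat peptide (100 uM) with 1 uM ATP in Tris pH 7.5/MgCl2/EGTA/DTT/Triton buffer for 4.5 h at room temperature. Residual ATP was quantified by Kinase-Glo luciferase luminescence.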

[14] = molecular target: Dual specificity protein kinase CLK4 (Homo sapiens) (UniProt Q9HAZ1); assay: qHTS Assay for Inhibitors of CDC-like Kinase 4 (ADP-Glo Assay) (AID 1771); details: recombinant CLK4, ADP-Glo luminescence; series mostly up to 80 µM; further: nearly all actives have a fitted effect of over 70% in size; further: potency means the concentration at half of the fitted maximal effect
Outline: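 Compounds are pin-transferred onto substrate mix (100 uM RS peptide, 1 uM ATP), then 25 nM Clk4 is added. After 1 hr at room temperature, ADP-Glo reagent runs 45 min, detection reagent 30 min, then luminescence is read.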

[15] = molecular target: Dual specificity protein kinase CLK4 (Homo sapiens) (UniProt Q9HAZ1); assay: qHTS Assay for Inhibitors of CDC-like Kinase 4 (ADP-FP Assay) (AID 1795); details: Transcreener ADP fluorescence polarization; series mostly up to 50 µM; further: nearly all actives have a fitted effect of over 60% in size; further: potency means the concentration at half of the fitted maximal effect
Outline: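 Recombinant human Clk4 (6.25 nM) phosphorylated RS repeat peptide (100 uM) with 1 uM ATP in Tris pH 7.5/MgCl2/EGTA/DTT/Triton buffer for one hour. ADP was quantified by Transcreener competitive fluorescence polarization against an ADP calibration curve.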

[16] = molecular target: Ubiquitin carboxyl-terminal hydrolase 1 (Homo sapiens) (UniProt O94782); assay: Inhibitors of USP1/UAF1: Pilot qHTS (AID 504865); details: purified USP1/UAF1, Ub-rhodamine cleavage fluorescence; series mostly up to 54.9 µM;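 further: rhodamine fluorescence freed from ubiquitin-rhodamine substrate followed over time; top concentration of the series differs between compounds; on the % scale 0 is the no-effect control and ±100 the full control effect; nearly all actives have a fitted effect of over 35% in size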
Sequence of Ubiquitin carboxyl-terminal hydrolase 1 (Homo sapiens) (O94782 whole entry, looked up): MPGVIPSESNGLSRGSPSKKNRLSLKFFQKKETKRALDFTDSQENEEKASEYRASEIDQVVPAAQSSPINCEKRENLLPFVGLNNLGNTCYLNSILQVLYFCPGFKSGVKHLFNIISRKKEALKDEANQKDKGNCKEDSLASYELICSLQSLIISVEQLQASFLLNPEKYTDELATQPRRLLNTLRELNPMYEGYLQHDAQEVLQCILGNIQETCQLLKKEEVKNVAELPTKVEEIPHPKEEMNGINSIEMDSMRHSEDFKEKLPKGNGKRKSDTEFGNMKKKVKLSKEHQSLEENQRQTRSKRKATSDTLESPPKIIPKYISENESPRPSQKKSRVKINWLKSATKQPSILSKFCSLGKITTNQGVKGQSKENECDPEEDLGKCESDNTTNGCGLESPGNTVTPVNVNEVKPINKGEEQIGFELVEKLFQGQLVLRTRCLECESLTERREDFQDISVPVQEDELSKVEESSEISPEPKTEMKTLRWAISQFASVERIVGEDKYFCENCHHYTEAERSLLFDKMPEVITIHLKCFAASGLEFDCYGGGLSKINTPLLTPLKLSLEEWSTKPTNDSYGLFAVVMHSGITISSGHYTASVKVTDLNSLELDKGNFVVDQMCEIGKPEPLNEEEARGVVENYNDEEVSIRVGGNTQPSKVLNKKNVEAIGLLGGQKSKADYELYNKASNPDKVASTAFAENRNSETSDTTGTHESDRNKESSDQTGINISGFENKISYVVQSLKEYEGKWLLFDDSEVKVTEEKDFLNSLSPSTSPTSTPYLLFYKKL
Outline: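 USP1/UAF1 complex (1nM) preincubated with compound 15 min at room temperature, then Ub-Rho substrate (150nM final) added. Fluorescence read kinetically at 480/540 nm, 6 reads every 60 seconds. Buffer: 50mM HEPES pH 7.8, 0.5mM EDTA, 0.1 mg/ml BSA, 1mM TCEP, 0.01% Tween-20.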

[17] = Primary qHTS for small molecule stabilizers of the endoplasmic reticulum resident proteome: Secreted ER Calcium Modulated Protein (SERCaMP) assay (AID 1508630); details: SH-SY5Y GLuc-SERCaMP (Gaussia luciferase released on ER calcium loss) secretion, thapsigargin, luminescence; series mostly up to 38.4 µM; further: on the % scale 0 is the no-effect control and ±100 the full control effect
Outline: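 The SH-SY5Y reporter protocol was run at 3 concentrations up to 38.3 uM (primary) or 11 concentrations (follow-up): 16 h compound, 100 nM thapsigargin for 4 h, then extracellular luciferase luminescence.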

N#Cc1cccc(-c2nccc(-n3ccnc3)n2)c1
inactive: Potency [1] > 11.4 µM | activity change, negative = inhibition [2] 10.7% | activity change, negative = inhibition [4] 10.9% | activity, negative = inhibition [5] 4.18% | Potency [6] > 46 µM | Potency [7] > 46 µM | Potency [8] | Potency [9] | Potency [11] | Potency [16] | outcome [17]
active: Potency [3] 0.2 µM | Potency [10] 2.51 µM | Potency [12] 7.94 µM | Potency [13] 8.91 µM | Potency [14] 10 µM | Potency [15] 12.6 µM

O=c1c(-c2cccc(Cl)c2)nc2cncnc2n1C1CC1
inactive: Potency [1] > 11.4 µM | activity change, negative = inhibition [2] -20.9% | activity change, negative = inhibition [4] -7.65% | activity, negative = inhibition [5] -4.14% | Potency [6] > 9.22 µM | Potency [7] > 46 µM | Potency [8] | Potency [9] | Potency [11] | Potency [13] | Potency [14] | Potency [15] | Potency [16] | outcome [17]
active: Potency [3] 0.631 µM

COc1ccc(-c2nc3cnc(OC)nc3n(C)c2=O)cc1
inactive: Potency [1] > 11.4 µM | activity change, negative = inhibition [2] 8.21% | activity change, negative = inhibition [4] -0.516% | activity, negative = inhibition [5] 15.6% | Potency [6] > 9.22 µM | Potency [7] > 46 µM | Potency [8] | Potency [9] | Potency [11] | Potency [13] | Potency [14] | Potency [15] | Potency [16] | outcome [17]
active: Potency [3] 2.51 µM

COc1ncc2nc(C)c(=O)n(-c3ccccc3)c2n1
active: Potency [3] 5.01 µM
inactive: Potency [1] > 11.4 µM | activity change, negative = inhibition [2] -2.25% | activity change, negative = inhibition [4] 2.66% | activity, negative = inhibition [5] -8.97% | Potency [6] > 9.22 µM | Potency [7] > 46 µM | Potency [8] | Potency [9] | Potency [11] | Potency [13] | Potency [14] | Potency [15] | Potency [16] | outcome [17]

COc1cccc(Cn2c(=O)c(-c3cn(C)c4ccccc34)nc3cncnc32)c1
active: Potency [3] 1 µM
inactive: Potency [1] > 11.4 µM | activity change, negative = inhibition [2] 2.97% | activity change, negative = inhibition [4] -0.984% | activity, negative = inhibition [5] -0.403% | Potency [6] > 9.22 µM | Potency [7] > 46 µM | Potency [8] | Potency [9] | Potency [11] | Potency [13] | Potency [14] | Potency [15] | Potency [16] | outcome [17]

c1ccc(CNc2ncncc2-c2cccnc2)cc1
active: Potency [3] 2.51 µM | Potency [10] 1.26 µM
inactive: Potency [1] > 11.4 µM | activity change, negative = inhibition [2] 1.26% | activity change, negative = inhibition [4] -2.51% | activity, negative = inhibition [5] -3.91% | Potency [6] > 46 µM | Potency [7] > 46 µM | Potency [8] | Potency [9] | Potency [11] | Potency [13] | Potency [14] | Potency [15] | Potency [16] | outcome [17]
